From PubChem BioAssay
In the library only some 3.2% were active in any assay of this set; here they are far more common.
AMA1-RON2 inh – AMA1-RON2 (P. falciparum) interaction inhibition. AlphaScreen AMA1-biotinylated RON2 peptide binding. Potency, µM (top dose mostly 58.2 µM), inactives show at the highest dose activity change, negative = inhibition, most hits filed as inhibitors. actives 0.2% (n = 360,000). AID 720542;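 note: 0% = vehicle wells and -100% = peptide control; nearly all actives have a fitted effect of over 45% in size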
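AMA1 (3D7) with his tag at 25 nM final met compounds first, then biotinylated RON2 peptide at 25 nM; detection used donor plus acceptor beads, 10 µg/mL apiece, read by AlphaScreen after 30 min at room temperature.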
RE007 growth inh – less growth of the S. pombe RE007 Vpr strain. S. pombe RE007 Vpr strain, BacTiter-Glo ATP luminescence, 24 h. Potency, µM (top dose mostly 92.2 µM), for the others: at the highest dose activity change, negative = less growth, hits mostly inhibitors. actives 0.21% (n = 360,000). AID 651644; active = well fitted falling curve with a large enough effect; inconclusive = small, poorly fitted or top-dose-only effect; inactive = no such curve, though single readings can be large or run the other way; note: nearly all actives have a fitted effect of over 50% in size
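Fission yeast RE007 carrying one integrated HIV-1 vpr copy, seeded at OD 0.01 in PMG+AL medium with 23 nL pinned compound. Grown 24 h at 30 degrees; viability read by BacTiter-Glo luminescence after 5 min.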
Tb PYK inh – T. brucei pyruvate kinase inhibition | Q57TT1 | Potency, µM (series often up to 76.8 µM), for inactives: at the top dose activity, negative = inhibition, hits mostly inhibitors | TbPYK enzyme, Kinase-Glo Plus ATP luminescence, 45 min | actives 0.12% (n = 410,000); note: nearly all actives have a fitted effect of over 50% in size
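Screened from lowest to highest concentration, compounds were pinned into TbPYK/substrate mixtures, and ADP (130 uM final) was added. Plates sat at room temperature for 45 min prior to Kinase-Glo Plus detection by luminescence.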
LmPK inhibitor – blocks Leishmania mexicana pyruvate kinase activity; purified LmPK, Kinase-Glo ATP luminescence, 1 h; Potency, µM (doses to about 57.5 µM), for the others: top-dose activity change, negative = inhibition, usual class: inhibitors; Q27686; AID 1721; actives 0.37% (n = 290,000)
Target sequence (Q27686 whole entry, looked up): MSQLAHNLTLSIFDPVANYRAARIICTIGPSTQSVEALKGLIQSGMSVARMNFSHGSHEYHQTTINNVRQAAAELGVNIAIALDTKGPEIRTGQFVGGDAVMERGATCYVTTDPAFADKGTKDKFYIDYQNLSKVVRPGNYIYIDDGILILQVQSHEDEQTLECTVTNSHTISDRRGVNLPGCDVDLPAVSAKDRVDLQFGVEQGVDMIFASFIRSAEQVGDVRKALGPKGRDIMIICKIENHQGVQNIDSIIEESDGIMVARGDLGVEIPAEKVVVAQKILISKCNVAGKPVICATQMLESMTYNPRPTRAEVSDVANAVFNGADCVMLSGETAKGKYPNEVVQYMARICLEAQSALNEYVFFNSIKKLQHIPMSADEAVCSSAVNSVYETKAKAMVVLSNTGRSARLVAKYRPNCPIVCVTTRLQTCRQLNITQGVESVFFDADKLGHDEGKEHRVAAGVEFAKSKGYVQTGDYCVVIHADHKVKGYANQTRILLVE
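Purified LmPK (0.1 nM) with 0.5 mM PEP and 0.1 mM ADP in imidazole buffer pH 7.2 with MgCl2/KCl, 1 h at room temperature. ATP formed was read by luciferase luminescence and normalized to no-enzyme and uninhibited controls.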
Sm TGR inh – inhibitors of Schistosoma mansoni thioredoxin glutathione reductase | Q962Y6 | purified TGR, DTNB reduction, TNB absorbance 405 nm | Potency, µM (series often up to 114 µM), for inactives: at the top dose activity change, negative = inhibition, usual class: inhibitors | actives 3% (n = 360,000); note: nearly all actives have a fitted effect of over 60% in size
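First, TGR (20 nM dispensed) and NADPH were mixed with compound. Second, a 15 min room-temperature incubation followed. Third, further NADPH and then DTNB were added to start the reaction. Finally, TNB absorbance was monitored kinetically.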
An asterisk follows results filed as active; ? = inconclusive; / = no result given; [ ] = dose if it differs, or a comment. Unless noted, calls come from the whole dose curve; as a rule, active = well fitted curve in the direction sought with a large enough effect; inconclusive = small, poorly fitted or top-dose-only effect, or another doubt; inactive = no such curve, though single readings can be large; an effect the other way counts as inactive or inconclusive. Unless noted, % is set by controls: 0 for no effect and ±100 for the full control effect; potency is the fitted concentration of half-maximal effect.

SMILES | AMA1-RON2 inh | RE007 growth inh | Tb PYK inh | LmPK inhibitor | Sm TGR inh
O=C1C(Cl)=C(NS(=O)(=O)c2ccc([N+](=O)[O-])cc2)C(=O)c2ccccc21 | 0% | -25% | -22% | -16% | 0.89µM*
Cc1ccc(C)c(S(=O)(=O)c2cn(C)c3cc(N4CCCCC4C)c(F)cc3c2=O)c1 (stereo not drawn) | / | / | 1% | / | -1%
CCCCn1c(C(C)NC(=O)CC)nc2ccccc21 (stereo not drawn) | -3% | 15% | 1% | -5% | 5%
COC(=O)C1=C(C)NC(=O)/C1=C\c1cccs1 | -7% | ? | -14% | -1% | -24%
COCCn1ccc2c(OCC(=O)Nc3cccc(OC)c3)cccc2c1=O | / | / | -8% | / | -1%
COc1ccc(C(CCNCc2ccc(N(C)C)cc2)c2ccccc2OC)cc1 (stereo not drawn) | 13µM* | -3% | 10% | 3% | -8%
CCc1cccc(NC(=O)Cn2nc(C)c3sc4ccccc4c3c2=O)c1 | / | / | -5% | / | 0%
COc1ccc(CNc2nc3c(c(=O)n(C)c(=O)n3C)n2Cc2ccccc2Cl)cc1 | / | / | -3% | / | -1%
Cc1sc2nc(C(C)C)nc(SCC(=O)NCc3ccco3)c2c1C | 35% | 14% | -11% | -1% | 45µM*
Cc1ccc(NC(=O)c2ccc([N+](=O)[O-])o2)cc1S(=O)(=O)N1CCOCC1 | 3% | -9% | -6% | -1% | 14µM*
COC(=O)c1sccc1NC(=O)Nc1ccccc1F | 13% | -22% | ? | 14µM* | 0%
CC(C)(C)NC(=S)NCc1ccco1 | 17% | 6% | -6% | 0% | 25µM*
Oc1ccc(-c2c(C3=CCCCC3)sc3ccccc23)cc1 | -10% | -20% | -4% | 2% | 79µM*
O=C(CCC1N=C2c3ccccc3N=C(SCc3ccc(F)cc3)N2C1=O)NCCc1ccccc1 (stereo not drawn) | / | / | 12% | / | 1%
COC(=O)c1ccccc1NC(=O)CCS(=O)(=O)c1ccc(Br)cc1 | 38% | 3% | 1% | -2% | 10µM*
Cc1nnc(SCc2nc(-c3ccc(Cl)cc3)no2)n1-c1ccc(F)cc1 | / | / | -10% | / | -4%
COCC(=O)Nc1cc(Sc2ccccc2)ccc1N=C(NC(=O)OC)NC(=O)OC | / | / | -7% | / | /
COc1ccc2[nH]cc(C(=O)CCl)c2c1 | -10% | 21% | -7% | -3% | 2.8µM*
CCOc1cc(CNc2ccc(N3CCOCC3)cc2)cc(Br)c1OCC | 14µM* | -8% | -2% | 4% | -11%
O=S(=O)(NCc1ccco1)c1ccc(Cl)cc1Cl | 10% | 7% | 1% | -2% | 45µM*
Cc1ccc(S(=O)(=O)N(CC(=O)NC2CCCC2)c2cccc(C)c2)cc1 | -1% | -3% | -3% | 2% | -11%
Cn1nc(C(C)(C)C)cc1C(=O)O | 0% | 21% | 0% | -11% | -6%[57.1 µM]
CNC(=S)Nc1ccc(C(N)=O)cc1 | -3% | -2% | 0% | -1% | 40µM*
CCC(=O)N1CCN(c2cc(C)ccc2C)CC1 | -17% | -1% | -7% | 0% | 2%
CC(=O)Oc1cccc(N2C(=O)C3CC=CCC3C2=O)c1 (stereo not drawn) | -1% | -20% | 0% | -8% | 1%
COCCn1c(SCC(=O)Nc2ccccc2C(F)(F)F)nc2ccccc2c1=O | 2% | -1% | 0% | 2% | 8%
Cc1ccc(Sc2ccc(N3CCCC(C(=O)Nc4ccc(F)cc4)C3)nn2)cc1 (stereo not drawn) | / | / | 4% | / | -1%
C#CCSc1nnc(CNS(=O)(=O)c2ccc(Br)cc2)n1C | 17% | -4% | 32% | -7% | 10µM*
COc1ccc(OC)c(CNc2ncc(-c3cccc([N+](=O)[O-])c3)n2C)c1 | 14µM* | -2% | 19% | -3% | -23%
O=C(/C=C/c1ccccc1)c1ccccc1 | 12% | -26%[18.4 µM] | 3% | ? | ?
